Common to all, as to parameters: scale not given: direction of the effect not stated beside the values
For test [1], the target named is Protein translocase subunit SecA (Escherichia coli (strain K12)) (UniProt P10408). Briefly: Assay to Identify E. coli SecA ATPase Inhibitors. Format: functional. The settings on record: 30 µM.
Test [2] deals with T1, Ubiquitin-activating enzyme e1, putative (Leishmania donovani (strain BPK282A1)) (UniProt E9BSI1).
T1 sequence (whole entry): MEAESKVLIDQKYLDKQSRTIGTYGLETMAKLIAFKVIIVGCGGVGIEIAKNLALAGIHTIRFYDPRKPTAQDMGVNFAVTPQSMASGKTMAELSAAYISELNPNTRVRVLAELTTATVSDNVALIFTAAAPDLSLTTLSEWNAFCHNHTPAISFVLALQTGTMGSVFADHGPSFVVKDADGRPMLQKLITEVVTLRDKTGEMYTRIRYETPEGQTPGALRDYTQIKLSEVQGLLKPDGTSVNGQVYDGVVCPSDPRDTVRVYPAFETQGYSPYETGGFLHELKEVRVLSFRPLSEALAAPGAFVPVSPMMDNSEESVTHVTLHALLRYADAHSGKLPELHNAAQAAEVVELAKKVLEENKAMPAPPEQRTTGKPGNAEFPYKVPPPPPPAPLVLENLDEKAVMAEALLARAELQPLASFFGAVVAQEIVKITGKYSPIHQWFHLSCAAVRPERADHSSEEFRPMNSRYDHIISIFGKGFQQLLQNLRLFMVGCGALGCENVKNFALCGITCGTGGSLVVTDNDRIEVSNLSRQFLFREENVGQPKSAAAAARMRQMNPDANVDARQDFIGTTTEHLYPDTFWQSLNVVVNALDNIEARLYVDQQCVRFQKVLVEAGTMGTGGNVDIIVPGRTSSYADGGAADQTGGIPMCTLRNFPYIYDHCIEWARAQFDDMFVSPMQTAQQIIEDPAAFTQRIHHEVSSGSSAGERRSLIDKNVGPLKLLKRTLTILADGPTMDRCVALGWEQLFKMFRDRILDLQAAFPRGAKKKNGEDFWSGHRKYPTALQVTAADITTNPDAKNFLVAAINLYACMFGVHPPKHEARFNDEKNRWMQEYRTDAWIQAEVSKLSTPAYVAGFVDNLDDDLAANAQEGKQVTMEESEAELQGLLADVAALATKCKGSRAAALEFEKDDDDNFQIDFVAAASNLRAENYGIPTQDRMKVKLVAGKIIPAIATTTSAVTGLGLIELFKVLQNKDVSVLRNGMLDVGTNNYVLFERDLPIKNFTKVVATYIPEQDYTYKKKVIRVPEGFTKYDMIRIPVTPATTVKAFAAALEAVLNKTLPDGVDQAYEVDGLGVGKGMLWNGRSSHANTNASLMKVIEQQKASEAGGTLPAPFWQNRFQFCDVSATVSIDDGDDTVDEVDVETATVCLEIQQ
Briefly: Leishmania donovani Ubiquitin Activating Enzyme (LdE1). Type of test: functional. Conditions: 30 µM.

Test [3] concerns the target AMP-activated protein kinase, AMPK (Homo sapiens) (UniProt P54646+O43741+P54619+Q9UGJ0+Q9Y478+Q13131+Q9UGI9). The experiment in a line: AMP-dependent Kinase enzyme assay. An in vitro enzyme assay that detects ADP turnover that is directly proportional to AMPK activity. This uses naive AMPK that is activated during the assay with MK-8722. Type of test: functional. Conditions: 30 µM.

Test [4] has as its target Sialic acid-binding Ig-like lectin 9 (Homo sapiens) (UniProt Q9Y336). Briefly: Hs-Siglec9 ALPHAscreen SOP 20170721. Conditions: 10 µM. A general note: Alpha assays give light when donor and acceptor beads are brought close together.
Another test deals with Trypanosoma cruzi. The experiment in a line: Trypanosoma cruzi phosphomannomutase and mannose-1-phosphate guanylyltransferase assay. Type of test: functional. Conditions: 10 µM.
The target of test [5] is T2, Arginase-2, mitochondrial (Homo sapiens) (UniProt P78540).
T2 sequence (whole entry): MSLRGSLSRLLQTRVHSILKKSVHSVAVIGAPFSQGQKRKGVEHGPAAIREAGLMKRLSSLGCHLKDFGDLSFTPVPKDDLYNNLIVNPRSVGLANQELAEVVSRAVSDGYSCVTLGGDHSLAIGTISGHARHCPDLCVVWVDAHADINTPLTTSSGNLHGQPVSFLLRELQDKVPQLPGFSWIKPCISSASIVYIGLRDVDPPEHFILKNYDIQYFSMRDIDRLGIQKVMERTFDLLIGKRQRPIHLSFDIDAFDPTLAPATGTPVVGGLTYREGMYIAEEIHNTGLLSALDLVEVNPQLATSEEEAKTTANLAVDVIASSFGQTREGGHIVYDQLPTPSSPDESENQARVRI
Briefly: in vitro enzyme assay to detect the production of urea directly proportional to the activity of Arginase II. Further: in the data most compounds retested in dose-response had high values. Type of test: functional. The settings on record: 33.3 µM.

Test [6] deals with T3, Proteasome subunit beta (Trypanosoma cruzi) (UniProt O96673).
T3 sequence (whole entry): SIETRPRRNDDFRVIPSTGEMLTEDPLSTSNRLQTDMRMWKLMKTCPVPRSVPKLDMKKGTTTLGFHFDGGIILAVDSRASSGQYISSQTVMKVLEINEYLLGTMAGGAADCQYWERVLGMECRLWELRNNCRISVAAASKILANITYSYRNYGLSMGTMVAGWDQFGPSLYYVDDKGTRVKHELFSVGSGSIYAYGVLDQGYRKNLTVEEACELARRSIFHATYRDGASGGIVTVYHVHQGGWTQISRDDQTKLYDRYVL
Briefly: Trypanosoma cruzi proteasome chymotrypsin-like activity (TcProtChymo) assay. Further: in the data most compounds retested in dose-response had high values. Type of test: functional. Conditions: 9.37 µM.

The species entered for a further test is Homo sapiens. The experiment in a line: To identify inhibition of the IFN signalling (Jak-Stat) pathway via expression of an eGFP reporter gene under the control of an IFN-stimulated response element (ISRE) containing MxA promoter. The settings on record: 30 µM. Type of test: functional. (In general: Reporter assays use an easily measured gene product as a stand-in for the process of interest.)

Test [7] has as its target T4, Tyrosyl-tRNA synthetase, putative (Trypanosoma cruzi (strain CL Brener)) (UniProt Q4DSP6).
T4 sequence (whole entry): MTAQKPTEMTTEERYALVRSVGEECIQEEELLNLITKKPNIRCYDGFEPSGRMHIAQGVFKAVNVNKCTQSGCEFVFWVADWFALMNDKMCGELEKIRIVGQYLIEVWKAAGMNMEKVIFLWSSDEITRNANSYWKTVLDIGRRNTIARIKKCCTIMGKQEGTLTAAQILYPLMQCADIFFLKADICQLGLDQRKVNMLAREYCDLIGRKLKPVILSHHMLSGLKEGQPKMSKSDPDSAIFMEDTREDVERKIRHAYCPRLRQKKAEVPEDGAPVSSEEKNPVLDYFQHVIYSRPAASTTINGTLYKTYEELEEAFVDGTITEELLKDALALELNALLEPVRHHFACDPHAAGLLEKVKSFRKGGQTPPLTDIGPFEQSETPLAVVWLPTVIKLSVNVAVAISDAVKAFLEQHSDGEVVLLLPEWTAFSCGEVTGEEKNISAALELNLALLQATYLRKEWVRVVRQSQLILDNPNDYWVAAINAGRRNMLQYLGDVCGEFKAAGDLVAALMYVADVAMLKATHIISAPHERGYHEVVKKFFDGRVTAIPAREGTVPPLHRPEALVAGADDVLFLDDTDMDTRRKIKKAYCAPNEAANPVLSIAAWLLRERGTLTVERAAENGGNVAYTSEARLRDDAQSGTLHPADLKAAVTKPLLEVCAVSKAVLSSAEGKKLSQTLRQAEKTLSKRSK
Briefly: Trypanosoma cruzi tyrosyl tRNA synthetase (TcYRS) _High Tyrosine SOP. Further: in the data most compounds retested in dose-response had high values. Type of test: functional. The settings on record: 30 µM.

Test [8] deals with T4, Tyrosyl-tRNA synthetase, putative (Trypanosoma cruzi (strain CL Brener)). Briefly: Trypanosoma cruzi tyrosyl tRNA synthetase (TcYRS) SOP. Type of test: functional. Conditions: 30 µM.
For test [9], the target named is Chromo domain-containing protein 1 (Saccharomyces cerevisiae (strain ATCC 204508 / S288c) (Baker's yeast)) (UniProt P32657). The experiment in a line: ScCHD-1 Enzyme Inhibition Assay. Further: in the data most compounds retested in dose-response had high values. Format: functional. The settings on record: 30 µM.
Chain of Chromo domain-containing protein 1 (Saccharomyces cerevisiae (strain ATCC 204508 / S288c) (Baker's yeast)) (P32657 whole entry, the tested form may be a part): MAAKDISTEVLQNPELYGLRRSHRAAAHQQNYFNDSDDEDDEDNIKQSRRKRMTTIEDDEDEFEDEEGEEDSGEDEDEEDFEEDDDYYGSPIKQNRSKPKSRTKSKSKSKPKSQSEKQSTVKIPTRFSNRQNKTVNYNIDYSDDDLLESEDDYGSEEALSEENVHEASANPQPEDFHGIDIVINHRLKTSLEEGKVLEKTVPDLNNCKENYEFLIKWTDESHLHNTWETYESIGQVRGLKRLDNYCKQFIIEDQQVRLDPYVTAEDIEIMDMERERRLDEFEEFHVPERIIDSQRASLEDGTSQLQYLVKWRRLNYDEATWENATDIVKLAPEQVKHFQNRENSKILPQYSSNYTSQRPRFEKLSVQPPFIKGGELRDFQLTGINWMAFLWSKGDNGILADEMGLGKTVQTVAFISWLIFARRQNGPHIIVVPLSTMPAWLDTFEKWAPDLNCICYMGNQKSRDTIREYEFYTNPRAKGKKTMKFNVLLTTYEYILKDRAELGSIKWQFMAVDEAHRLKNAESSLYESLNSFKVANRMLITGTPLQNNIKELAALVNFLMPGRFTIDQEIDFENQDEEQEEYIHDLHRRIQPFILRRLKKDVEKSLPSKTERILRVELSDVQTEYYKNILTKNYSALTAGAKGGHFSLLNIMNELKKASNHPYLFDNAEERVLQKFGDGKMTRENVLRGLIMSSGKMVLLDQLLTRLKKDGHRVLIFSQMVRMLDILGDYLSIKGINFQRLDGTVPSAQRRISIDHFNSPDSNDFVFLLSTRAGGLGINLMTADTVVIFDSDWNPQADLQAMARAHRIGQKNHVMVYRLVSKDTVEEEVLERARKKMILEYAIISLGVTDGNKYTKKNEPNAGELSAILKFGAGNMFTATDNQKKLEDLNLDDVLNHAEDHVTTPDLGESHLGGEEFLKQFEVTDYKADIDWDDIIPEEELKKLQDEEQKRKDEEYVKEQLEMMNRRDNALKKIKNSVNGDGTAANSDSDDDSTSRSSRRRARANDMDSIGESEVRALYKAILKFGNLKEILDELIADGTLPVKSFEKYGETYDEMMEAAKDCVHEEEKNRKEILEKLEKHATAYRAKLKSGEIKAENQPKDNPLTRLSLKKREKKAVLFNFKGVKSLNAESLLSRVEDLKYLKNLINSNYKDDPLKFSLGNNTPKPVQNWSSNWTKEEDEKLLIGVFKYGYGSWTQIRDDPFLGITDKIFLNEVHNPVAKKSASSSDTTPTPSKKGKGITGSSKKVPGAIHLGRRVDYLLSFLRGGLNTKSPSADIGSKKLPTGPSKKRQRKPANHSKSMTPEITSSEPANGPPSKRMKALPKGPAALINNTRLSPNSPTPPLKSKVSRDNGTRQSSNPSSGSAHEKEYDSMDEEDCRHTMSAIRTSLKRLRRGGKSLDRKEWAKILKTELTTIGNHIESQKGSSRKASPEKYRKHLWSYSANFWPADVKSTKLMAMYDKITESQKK

Molecules are shown by their SMILES. For some of these results: Entries with a potency or affinity are not part of this list.

Chain of Sialic acid-binding Ig-like lectin 9 (Homo sapiens) (Q9Y336 whole entry): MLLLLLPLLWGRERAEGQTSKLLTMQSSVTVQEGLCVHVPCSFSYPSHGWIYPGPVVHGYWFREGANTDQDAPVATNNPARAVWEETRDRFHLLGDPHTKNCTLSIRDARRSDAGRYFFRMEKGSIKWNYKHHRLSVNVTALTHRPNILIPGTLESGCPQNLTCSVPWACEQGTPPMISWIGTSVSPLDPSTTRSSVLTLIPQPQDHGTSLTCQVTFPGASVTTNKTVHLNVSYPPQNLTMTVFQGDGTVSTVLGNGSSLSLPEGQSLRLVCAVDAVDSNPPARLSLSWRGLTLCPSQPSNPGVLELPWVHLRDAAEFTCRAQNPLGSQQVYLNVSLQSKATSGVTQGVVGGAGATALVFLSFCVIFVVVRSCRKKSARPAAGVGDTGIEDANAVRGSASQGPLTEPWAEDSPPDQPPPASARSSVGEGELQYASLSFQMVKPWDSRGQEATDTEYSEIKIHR
Chain of Protein translocase subunit SecA (Escherichia coli (strain K12)) (P10408 whole entry): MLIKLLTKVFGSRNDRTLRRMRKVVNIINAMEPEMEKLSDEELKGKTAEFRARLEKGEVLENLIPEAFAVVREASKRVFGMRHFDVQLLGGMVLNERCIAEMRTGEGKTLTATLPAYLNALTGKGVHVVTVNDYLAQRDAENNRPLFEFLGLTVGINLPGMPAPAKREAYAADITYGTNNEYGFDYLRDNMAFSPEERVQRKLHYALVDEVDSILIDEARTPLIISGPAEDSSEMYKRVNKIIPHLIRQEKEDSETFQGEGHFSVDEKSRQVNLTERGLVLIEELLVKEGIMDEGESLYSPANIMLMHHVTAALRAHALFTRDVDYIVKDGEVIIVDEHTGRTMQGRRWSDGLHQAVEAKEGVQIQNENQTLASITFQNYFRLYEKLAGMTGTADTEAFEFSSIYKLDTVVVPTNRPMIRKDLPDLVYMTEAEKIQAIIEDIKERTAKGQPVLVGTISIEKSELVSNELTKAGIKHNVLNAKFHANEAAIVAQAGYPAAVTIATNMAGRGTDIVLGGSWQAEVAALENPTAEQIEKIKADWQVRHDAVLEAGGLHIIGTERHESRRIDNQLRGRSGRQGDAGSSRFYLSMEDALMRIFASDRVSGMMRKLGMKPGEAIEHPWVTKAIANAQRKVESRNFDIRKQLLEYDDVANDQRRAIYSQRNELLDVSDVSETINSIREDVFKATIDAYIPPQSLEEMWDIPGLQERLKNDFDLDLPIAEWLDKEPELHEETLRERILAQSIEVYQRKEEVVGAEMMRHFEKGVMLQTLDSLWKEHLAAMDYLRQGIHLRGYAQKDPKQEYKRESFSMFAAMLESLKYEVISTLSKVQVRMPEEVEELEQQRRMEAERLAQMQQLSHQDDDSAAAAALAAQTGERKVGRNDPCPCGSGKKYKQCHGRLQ

For `CCC(=O)N1CCC(c2nnc(Cn3cccn3)n2C2CC2)CC1`, the Percent Effect in [1] was -5.96%; in test [2], 18.1%; in test [3], -4.09%; in test [4], 12.6%; with Trypanosoma cruzi, 2.23%; in test [5], -0.442%. Moreover, the Percent Effect in test [6] was 8.07%; in the test filed under Homo sapiens it was -1.41%; in [7], 4.21%; in test [8] it was 12.8%; in test [9] it was -0.227%.
For `COc1ncccc1CN1CCn2c(Cn3cncn3)cnc2C1`, the Percent Effect in test [1] is -1.73%; in [2] it was 18.7%; in test [3] it was 0.535%; in [4], -13.2%; with Trypanosoma cruzi, -2.76%; in test [5] it was 2.1%. In addition, the Percent Effect was 8.19% in [6]; -1.48% in the test filed under Homo sapiens; 0% in test [7]; 6.41% in test [8]; -3.83% in test [9].
For `O=C(NCc1cc[nH]n1)NCC(c1ccccc1Cl)N1CCCC1` (stereo not drawn), the Percent Effect was -5.47% in test [1]; 5.41% in [2]; -5.47% in test [3]; 2.23% in test [4]; -2.25% in the test on Trypanosoma cruzi; 4.22% in test [5]. The Percent Effect was 13.1% in test [6]; -4.64% in the test listed under Homo sapiens; 5.38% in [7]; 13.6% in test [8]; -1.7% in test [9].
Consider `COCCCN1CCC(NC(=O)C(C)C)CC1`, for which the Percent Effect in [1] was -6.61%; in [2] it was -2.74%; in test [3] it was -0.488%; in test [4], -2.06%; in the test on Trypanosoma cruzi, -5.16%; in test [5], -2%. The Percent Effect was 6.76% in test [6]; 24.5% in the test filed under Homo sapiens; 0% in test [7]; -1.24% in test [8]; -2.64% in test [9].
For `Cc1nc(CCCNC(=O)C2CC(=O)N(C(C)(C)C)C2)sc1C` (stereo not drawn), the Percent Effect in test [1] is -3.07%; in test [2], 5.48%; in test [3], -0.283%; in [4], 4.12%; in the test on Trypanosoma cruzi, -3.57%; in test [5] it was -2%. Further, the Percent Effect in test [6] was 7.79%; in the test filed under Homo sapiens, 12.9%; in test [7], 5.21%; in test [8], 13.6%; in test [9], -5.51%.
For the compound `Cc1ccc(CN2CC[C@H]3OCC[C@@H](C(=O)NC4CC4)[C@@H]3C2)o1`, the Percent Effect in test [1] was -6.72%; in test [2], 5.41%; in test [3] it was -20.2%; in test [4] it was -9.85%; in the test with Trypanosoma cruzi, -4.01%; in test [5] it was 1.59%. Further, the Percent Effect in [6] was 7.75%; in the test listed under Homo sapiens, 11.3%; in [7], -1.08%; in test [8], -2.56%; in test [9] it was -0.126%.
On to `Cc1nc(CN2CCc3nn(C(C)C)c(=O)cc3C2)oc1C`, for which the Percent Effect in test [1] is -3.86%; in test [2], -2.63%; in [3], -91.7%; in [4], 5.18%; in the test with Trypanosoma cruzi it was -3.83%; in test [5], 6.83%. Also, the Percent Effect in test [6] is 10.4%; in the test listed under Homo sapiens it was -4.72%; in [7], -3.45%; in test [8], -8.64%; in test [9], 2.02%.
Take `O=C(O)c1coc(COc2cccc(F)c2)n1`: the Percent Effect in [1] is -5.01%; in test [2], 16.2%; in test [3], -4.57%; in test [4] it was 33.9%; with Trypanosoma cruzi it was 5.77%; in test [5], 19.6%. Besides, the Percent Effect in [6] was 18.4%; in the test listed under Homo sapiens it was -3.93%; in test [7] it was 5.38%; in test [8], 16.1%; in test [9], -12.4%.

The values above are taken from ChEMBL document CHEMBL3988442, “University of Dundee, Small-Polar-MMV Screening Library” (2021).
